High-throughput results deposited in PubChem by National Center for Advancing Translational Sciences (NCATS).
Only some compounds are listed: those with a hit (about 7.9% of all), similar ones and a draw of the others.
SW480 rereplic: A quantitative high throughput screen for small molecules that induce DNA re-replication in SW480 colon adenocarcinoma cells; AID 624297, 2012; SW480 DNA re-replication, Hoechst DNA content imaging, 48 h; Potency, µM (top dose mostly 46.1 µM), for the others: at the top dose re-replication activation, actives largely listed as activators; 340,000 tested, 1.8% active; also: % of control where 0% means no effect; nearly all actives have a fitted effect of over 55% in size
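Image-based read-out: total Hoechst fluorescence of nuclei (405 nm excitation, 500-530 nm emission), with hits raising the fraction of high-intensity nuclei. SW480 colon cells incubated 48 hr with compounds at 37 C.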
MCF10A rerep: A quantitative high throughput screen for small molecules that induce DNA re-replication in MCF 10a normal breast cells | Potency, µM (top dose mostly 46.1 µM), for inactives: at the top dose activity, positive = re-replication, most hits filed as activators | AID 624296, 2012 | MCF 10A DNA re-replication, Hoechst nuclear intensity, 48 h | 350,000 tested, 2.9% active; also: % of control where 0% means no effect; nearly all actives have a fitted effect of over 50% in size
KB-3-1 cytotox: qHTS assay for MDR1-selective chemotherapeutics: Primary screen using the parental adenocarcinoma cell KB-3-1. KB-3-1 viability, CellTiter-Glo ATP luminescence, 72 h. Potency, µM (highest dose often 46.1 µM), most hits filed as cytotoxic. 400,000 tested, 1.4% active. AID 1347075, 2019; also: % is scaled to controls: 0 for no effect and ±100 for the full control effect; nearly all actives have a fitted effect of over 60% in size
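Luminescent ATP read-out (CellTiter-Glo) measures survival of drug-naive KB-3-1 cells after 72 h compound exposure at 37 °C. Titration series was screened from lowest to highest concentration, with DMSO vehicle plates as background controls.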
KB-V1 cytotox: qHTS assay for MDR1-selective chemotherapeutics: Primary screen using the drug-selected MDR subline cells KB-V1. Potency, µM (series often up to 46.1 µM), actives largely listed as cytotoxic. AID 1347076, 2019. 400,000 tested, 3.4% active. KB-V1 MDR cells viability, CellTiter-Glo, 72 h; also: % is scaled to controls: 0 for no effect and ±100 for the full control effect; nearly all actives have a fitted effect of over 60% in size
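KB-V1 MDR subline cells in DMEM (phenol-red free, 10% FBS) exposed to compounds in qHTS concentration series for 72 h at 37 degrees C. Viability read by CellTiter-Glo luminescence; concentration-effect curves fitted after normalization and correction.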
HT1080 IDH1KD tx: qHTS for induction of synthetic lethality in tumor cells producing 2HG: qHTS for the HT-1080-IDH1KD cell line; HT-1080 IDH1 knockdown viability, ATP luminescence, 48 h; Potency, µM (series often up to 46.1 µM), inactives show at the top dose activity, negative = toxicity, hits mostly cytotoxic; 360,000 tested, 2% active;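 also: 0% = DMSO wells and -100% = cell-free medium wells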
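HT-1080-IDH1KD cells (IDH1 knocked down), 750/well in RPMI with 5% FBS, treated with compound 48 h at 37 degrees C. Viability by CellTiter-Glo luminescence, normalised to DMSO and no-cell wells; concentration-response curves classed.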
HT1080-NT tox: qHTS for induction of synthetic lethality in tumor cells producing 2HG: qHTS for the HT-1080-NT fibrosarcoma cell line. AID 686970, 2013. Potency, µM (series often up to 46.1 µM), for the others: top-dose activity, negative = less viability, actives largely listed as cytotoxic. HT-1080-NT fibrosarcoma viability, CellTiter-Glo ATP luminescence, 48 h. 360,000 tested, 1.6% active;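 also: NT is the 2HG producing partner of a matched IDH1 knockdown line; 0% = DMSO-treated cells and -100% = media-only wells without cells; nearly all actives have a fitted effect of over 55% in size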
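Viability by CellTiter-Glo luminescence after 48 h compound exposure at 37C of HT-1080-NT cells (750/well, RPMI, 5% FBS). % activity scaled between DMSO wells and medium-only wells, then curve-fitted and categorized by curve class.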
Starred values were filed as active, the others as inactive; i = inactive; ? = inconclusive; nt = no result shown; ! = not active in a repeat; [ ] = dose if it differs, or a comment. Calls follow the shape of the dose curve; as a rule, active = well fitted curve in the direction sought with a large enough effect; inconclusive = small, poorly fitted or top-dose-only effect, or another doubt; inactive = no such curve, though single readings can be large; an effect the other way counts as inactive or inconclusive. Potency is read from the fitted curve at half-maximal effect.

SMILES	SW480 rereplic	MCF10A rerep	KB-3-1 cytotox	KB-V1 cytotox	HT1080 IDH1KD tx	HT1080-NT tox
Cc1ccc(S(=O)(=O)c2c(N)n(CC3CCOC3)c3nc4ccccc4nc23)cc1 (centres undefined)	-4%	0%	i	?	-4%	1%
COc1ccc(Cl)cc1NC(=O)c1cc(-c2ccccc2O)n[nH]1	-108%	11%	i	?	-3%	-2%
C#CC[N+](C)(C)CCCCCCCCCCCC	12µM*	26µM*	2.1µM*	i	12µM*	10µM*
O=S1(=O)CCO[C@H]2CCCC[C@@H]2N1Cc1ccccc1	nt	nt	i	i	nt	nt
COc1ccc(C2CC(c3ccccc3)=NN2C(=O)CN2CCN(Cc3ccccc3)CC2)cc1 (centres undefined)	11%	-1%[9.22 µM]	?	23µM*	5%	10%
CCC(=O)Nc1nnc(SCC(=O)Nc2ccc3c(c2)OCCO3)s1	-20%	?	?	i	?	-16%
O=C1CN2Cc3c(ccc(Cl)c3Cl)N=C2N1	?	7%	i	0.16µM*	1%	-4%
CN1C(=O)Cc2cc(S(=O)(=O)CCC(=O)Nc3cccc(C(F)(F)F)c3)ccc21	nt	nt	i	?	nt	nt
CCOC(=O)C1=C(C)NC2=C(C(=O)C(C(=O)OCC)C(c3ccco3)C2)C1c1ccccn1 (centres undefined)	6.5µM*	373%[0.0737 µM]	i	i	12%	1%
COC(=O)c1c(NC(=O)Cc2ccccc2)sc2c1CCN(C(C)C)C2	1%	13%	i	i	-5%	-15%
Cc1ccc(S(=O)(=O)CC(N)=O)cc1	5%	?	i	i	-5%[9.24 µM]	5%
c1ccc(-c2cn3nc(-c4ccccc4)sc3n2)cc1	-2%	4%	i	i	7%	0%
COCCn1c(C)cc(C(=O)COc2ccc(C)nc2[N+](=O)[O-])c1C	?	?	i	i	0%	-1%
CCOc1ccc(CN2C(=O)c3ccccc3Sc3ccc(C(=O)NCCCN4CCOCC4)cc32)cc1	?	21µM*	18µM*!	?	?	?
O=C(Nc1nc(-c2ccccc2)cs1)C1CCCCN1S(=O)(=O)c1ccc(Cl)cc1 (centres undefined)	21%	?	?	13µM*	?	?
O=S(=O)(/N=S1\CC=CCN1S(=O)(=O)c1ccccc1)c1ccccc1 (centres undefined)	?	18µM*	i	i	?	?
O=[N+]([O-])c1ccc2ncnc(N3CCN(Cc4ccc5c(c4)OCO5)CC3)c2c1	6%	-2%	i	?	-15%	-17%
Cc1sc(NC(=O)C2CCCCC2)c(C#N)c1-c1ccccc1	0%	19%	i	i	4%	12%
Cc1ccc(OCC(=O)Nc2ccccc2Sc2ccccc2)c([N+](=O)[O-])n1	2%	-7%	i	18µM*	0%	-15%
CC(=O)Nc1cc(C(=O)NCc2ccco2)ccc1Sc1ccc(F)cc1	1%	-12%	i	?	6%	4%
COc1cc(OC)cc(-c2cc3ccc(OC)cc3cn2)c1	15µM*	62%	i	?	?	?
CCCCOc1ccccc1C1C(C(=O)OC)=C(C)N(C)C(C)=C1C(=O)OC	8%	17%	i	9.2µM*	-3%	6%
Cc1cc(Br)ccc1NC(=O)C(NS(=O)(=O)c1cccs1)c1ccccc1 (centres undefined)	nt	nt	i	i	nt	nt
CCN(CC(=O)Nc1c(F)cccc1F)C(=O)c1ccc(S(=O)(=O)N2CCCCCC2)cc1	-5%	2%	i	?	4%	4%
Cc1cc(-c2ccc(N3CCOCC3)cc2)nc2ccccc12	?	21µM*	i	i	6%	4%
SMILES	SW480 rereplic	MCF10A rerep	KB-3-1 cytotox	KB-V1 cytotox	HT1080 IDH1KD tx	HT1080-NT tox
COc1cccc(Nc2nc(-c3cccs3)nc3ccccc23)c1	?	?	i	?	?	16µM*
CCCCNCc1ccc(OCc2ccc(Cl)nc2)c(OC)c1	-1%	?	i	i	3%	-16%
Cc1ccc(C(=O)N2CCN3C(=O)c4ccccc4C23c2ccccc2)cc1 (centres undefined)	-1%	-3%	i	i	25%	7%
CN(C)S(=O)(=O)N1CCC(CO)(Cc2cccc(C(F)(F)F)c2)CC1	-1%	12%	i	?	3%	-12%
O=C(CN1CCN(Cc2ccccc2Cl)CC1)N=Nc1c(O)[nH]c2ccccc12	60%	-3%	i	15µM*	-11%	0%
Cc1cccc(N2CCN(C(=O)Cn3ncc4c5ccccc5n(C)c4c3=O)CC2)c1C	nt	nt	i	i	nt	nt
C/C(=N\N=C(/N)SC1CC(=O)N(c2ccccc2)C1=O)c1cccs1 (centres undefined)	3.7µM*	2.3µM*	i	i	19%[9.24 µM]	?
COc1ccccc1CNC(=O)Nc1ccc2c(c1)N(C)C(=O)c1ccccc1S2	nt	nt	i	i	nt	nt
Cc1cc(NC(=O)CCc2nc3cccnc3n2-c2ccccc2)ccc1Br	nt	nt	i	i	nt	nt
O=C(COC(=O)c1ccc(NS(=O)(=O)c2cccs2)cc1)NCc1ccco1	?	9.2µM*	18µM*	?	8.2µM*	9.2µM*
CC(C)C[C@@H](COCc1cccc(C(F)(F)F)c1)N1CCN(C(=O)c2ccc(C(F)(F)F)cc2)CCC1=O	nt	nt	?	18µM*	?	?
O=C(CSc1nnc(SCc2cccc3ccccc23)s1)N/N=C/c1c[nH]c2ccccc12	-70%	17%	i	i	?	-19%
COc1cccc(/C=N/NC(=O)c2ccc(N3CCCC3=O)cc2)c1	1.8µM*	13µM*	16µM*	?	?	?
COCCCNC(=S)N1CCN(c2ccc([N+](=O)[O-])cc2)CC1	-4%	3%	?	16µM*	0%	10%
COc1cccc(CNC(=O)Cc2ccc(-c3ccccc3)cc2)c1	?	10µM*	?	?	18µM*	?
CN1CCN(CCNC(=O)c2ccc3nc(-c4ccc(F)cc4)c(-c4ccc(F)cc4)nc3c2)CC1	?	?	i	i	23µM*	18µM*
CCC(=O)c1ccc2c(c1)N(CCCN1CCN(CCO)CC1)c1ccccc1S2	?	33µM*	nt	nt	nt	nt
Oc1cccc(C=Nc2cccc3ccccc23)c1O	18µM*	18µM*	i	i	23µM*	18µM*
